Experimental data: PubChem BioAssay (NCATS)
Inconclusive results are not listed. Calls of active or inactive are those of the source. Calls come from the whole dose curve; as a rule, active = well fitted inhibition curve with a large enough effect; inconclusive = small, poorly fitted or top-dose-only effect; inactive = flat fitted curve, though single readings scatter. Bridge positions count the residues as written; N and C are the ends. Square brackets hold non-standard residues; d marks the D form. Peptide text beside a SMILES is read from it. * marks the point of attachment. Ileψ(thiazoline)Cys = CC[C@H](C)[C@H](N)C1=N[C@H](C(=O)*)CS1; d(aIle) = CC[C@H](C)[C@@H](N)C(=O)O; dOrn = NCCC[C@@H](N)C(=O)O

Assays:
Assay in all cases: qHTS profiling for inhibitors of Plasmodium falciparum proliferation (AID 504749); note: nearly all actives have a fitted effect of over 60% in size
Conditions in all cases: P. falciparum in erythrocytes, SYBR Green DNA, 72 h; series mostly up to 12.8 µM
AS120 = test system: AS120
Method in brief: (§1)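 SYBR Green fluorescence of parasite DNA, read after lysis and overnight dark incubation, measured growth over 72 h in erythrocyte culture at 0.3% parasitemia and 2.5% hematocrit. Data normalised to DMSO and 0.29 uM artemisinin, with plate-drift correction.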

ATS95 = test system: ATS95
Method in brief: as §1

CP185 = test system: CP185
Method in brief: as §1

CP191 = test system: CP191
Method in brief: as §1

CP192 = test system: CP192
Method in brief: as §1

CP247 = test system: CP247
Method in brief: as §1

CP252 = test system: CP252
Method in brief: as §1

CP256 = test system: CP256
Method in brief: as §1

CP262 = test system: CP262
Method in brief: as §1

CP266 = test system: CP266
Method in brief: as §1

CP291 = test system: CP291
Method in brief: as §1

CP305 = test system: CP305
Method in brief: as §1

CP315 = test system: CP315
Method in brief: as §1

CP325 = test system: CP325
Method in brief: as §1

CP329 = test system: CP329
Method in brief: as §1

N140 = test system: N140
Method in brief: as §1

3D7 = test system: 3D7
Method in brief: as §1

TAB113 = test system: TAB113
Method in brief: as §1

CP217 = test system: CP217
Method in brief: as §1

HB3 = test system: HB3
Method in brief: as §1

Measured: Potency
Potency is the fitted concentration of half-maximal effect.

C=C1c2c(Cl)ccc(O)c2C(O)=C2C(=O)[C@@]3(O)C(O)=C(C(N)=O)C(=O)[C@@H](N(C)C)[C@@H]3[C@@H](O)[C@H]12
not listed: 3D7 | TAB113 | CP217 | HB3
inactive: all other assays above

CO[C@H]1[C@H](O[C@H]2O[C@@H](C)[C@@H](O[C@@H]3C[C@](C)(O)[C@H](OC(=O)CC(C)C)[C@H](C)O3)[C@@H](N(C)C)[C@@H]2O)[C@@H](CC=O)C[C@@H](C)[C@@H](O)/C=C\C=C/C[C@@H](C)OC(=O)C[C@H]1OC(C)=O
inactive: 3D7 | TAB113
active: CP256 2 µM | CP262 2.28 µM

CCCCC[C@H](O)/C=C\[C@@H]1[C@H](O)CC(=O)[C@@H]1CCCCCCC(=O)O
not listed: HB3
inactive: all other assays above

CC(=O)O[C@H]1C[C@@]2(C)[C@H](C[C@@H](O)[C@H]3[C@@]4(C)CC[C@@H](O)[C@@H](C)[C@H]4CC[C@@]32C)C1=C(CCC=C(C)C)C(=O)O
inactive: all assays above

O[C@@](CCN1CCCC1)(c1ccccc1)C1CCCCC1
not listed: AS120 | ATS95 | CP247 | CP305 | CP325 | CP329 | N140
inactive: all other assays above

CC1(C)O[C@@H]2C[C@H]3[C@H]4C[C@H](F)C5=CC(=O)CC[C@]5(C)[C@@H]4[C@H](O)C[C@]3(C)[C@]2(C(=O)CO)O1
not listed: CP192
inactive: all other assays above

CC(=O)O[C@]1(C(C)=O)CC[C@@H]2[C@@H]3C=C(C)C4=CC(=O)CC[C@@]4(C)[C@H]3CC[C@]21C
inactive: all assays above

Cc1onc(-c2ccccc2Cl)c1C(=O)N[C@H]1C(=O)N2[C@H]1SC(C)(C)[C@H]2C(=O)O
not listed: CP266
inactive: all other assays above

C[C@H]1CS(=O)(=O)CCN1/N=C\c1ccc([N+](=O)[O-])o1
inactive: all assays above

CC(C)(C)NC[C@H](O)COc1cccc2c1C[C@@H](O)[C@@H](O)C2
inactive: all assays above

CC[C@@H]1OC(=O)[C@H](C)[C@H](O[C@@H]2C[C@](C)(OC)[C@H](O)[C@H](C)O2)[C@H](C)[C@H](O[C@@H]2O[C@@H](C)C[C@@H](N(C)C)[C@@H]2O)[C@](C)(O)C[C@H](C)C(=NOCOCCOC)[C@H](C)[C@H](O)[C@]1(C)O
not listed: CP191 | CP252 | CP256 | CP266 | CP315
inactive: all other assays above

CC[C@H](C)[C@H](N)C1=N[C@H](C(=O)N[C@@H](CC(C)C)C(=O)N[C@@H](CCC(=O)O)C(=O)N[C@@H](C(=O)N[C@H]2CCCCNC(=O)[C@@H](CC(N)=O)NC(=O)[C@@H](CC(=O)O)NC(=O)[C@@H](Cc3cnc[nH]3)NC(=O)[C@@H](Cc3ccccc3)NC(=O)[C@@H]([C@@H](C)CC)NC(=O)[C@@H](CCCN)NC2=O)[C@@H](C)CC)CS1 ({Ileψ(thiazoline)Cys}-LE[d(aIle)]K[dOrn][d(aIle)][dF][dH][dD][dN]; lactam 4-C)
inactive: all assays above
